The record followed here is PubChem BioAssay (NCATS).

Assay [1] addresses Thioredoxin reductase 1, cytoplasmic (Rattus norvegicus) (UniProt O89049). As to the kind of experiment: qHTS Assay for Inhibitors of Mammalian Selenoprotein Thioredoxin Reductase 1 (TrxR1) (AID 488773). Also: nearly all actives have a fitted effect of over 40% in size. Also: potency is read from the fitted curve at half-maximal effect. Conditions: Potency: inhibition. A digest of the protocol:
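Steps: enzyme (90 nM) plus NADPH (400 uM final), 5 min at ~22 deg C; compound added, 15 min; selenite (400 uM final) added; fluorescence followed for 8 min. Concentration-response curves derived from the normalized delta values.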
A general note: qHTS replaces the single test concentration by a dilution series.

Assay [2] concerns the target Flap endonuclease 1 (Homo sapiens) (UniProt P39748). As to the kind of experiment: qHTS Validation Assay for the Inhibitors of Human Flap endonuclease 1 (FEN1) (AID 488816). Also: potency is read from the fitted curve at half-maximal effect. A digest of the protocol: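 Human FEN1 (10 nM) preincubated 15 min at room temperature with compounds, then flap DNA substrate added at 50 nM final. Fluorescence read at 0 and 15 min; concentration-response fitted with four-parameter Hill equation.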

In assay [3] the target is M-phase phosphoprotein 8 (Homo sapiens) (UniProt Q99549). The assay can be described thus: qHTS Validation Assay for Inhibitors for MPP8 Chromodomain Interactions with Methylated Histone Tails (AID 488949). Also: nearly all actives have a fitted effect of over 55% in size. Also: potency is read from the fitted curve at half-maximal effect. The essentials: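 Disruption of the preformed MPP8–trimethyl-H3K9 peptide complex (both 50 nM, 30 min, RT) is measured after 30 min compound exposure, using AlphaScreen proximity beads; aurintricarboxylic acid titration serves as plate control.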
M-phase phosphoprotein 8 (Homo sapiens), sequence (Q99549 whole entry, looked up): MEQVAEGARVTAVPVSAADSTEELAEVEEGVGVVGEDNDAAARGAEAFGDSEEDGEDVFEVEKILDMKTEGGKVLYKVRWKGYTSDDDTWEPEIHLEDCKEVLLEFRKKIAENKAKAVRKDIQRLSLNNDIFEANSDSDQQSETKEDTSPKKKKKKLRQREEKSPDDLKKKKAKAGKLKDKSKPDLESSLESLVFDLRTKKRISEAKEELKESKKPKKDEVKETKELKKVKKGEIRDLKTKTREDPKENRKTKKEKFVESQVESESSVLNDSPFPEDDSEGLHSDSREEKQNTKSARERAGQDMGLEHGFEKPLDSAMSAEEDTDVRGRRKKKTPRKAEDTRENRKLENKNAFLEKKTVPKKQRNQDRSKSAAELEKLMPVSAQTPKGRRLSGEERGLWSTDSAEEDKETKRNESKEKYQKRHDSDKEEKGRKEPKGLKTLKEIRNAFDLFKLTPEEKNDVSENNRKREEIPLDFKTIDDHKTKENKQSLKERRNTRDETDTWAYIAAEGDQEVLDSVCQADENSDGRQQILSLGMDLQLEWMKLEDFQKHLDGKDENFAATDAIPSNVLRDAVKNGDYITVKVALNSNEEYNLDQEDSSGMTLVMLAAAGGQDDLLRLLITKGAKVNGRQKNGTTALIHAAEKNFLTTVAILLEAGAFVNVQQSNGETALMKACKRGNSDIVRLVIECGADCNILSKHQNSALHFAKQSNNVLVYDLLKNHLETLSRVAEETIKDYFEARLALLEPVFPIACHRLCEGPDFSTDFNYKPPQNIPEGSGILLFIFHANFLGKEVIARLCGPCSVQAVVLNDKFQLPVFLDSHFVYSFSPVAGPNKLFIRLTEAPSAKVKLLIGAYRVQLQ

Assay [4] has as its target Chromobox protein homolog 1 (Homo sapiens) (UniProt P83916). As to the kind of experiment: qHTS Validation Assay for Inhibitors of HP1-beta Chromodomain Interactions with Methylated Histone Tails (AID 488953). Also: nearly all actives have a fitted effect of over 50% in size. Also: potency is read from the fitted curve at half-maximal effect. A digest of the protocol: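 HP1-beta (50 nM) preformed 30 min with biotinylated H3(1-18)K9me3 peptide (50 nM) in PBS pH 7.4, 0.01% Tween-20. Compounds added for 30 min at room temperature. Complex disruption read by AlphaScreen with streptavidin donor/nickel chelate acceptor beads (10 ug/mL each).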

Assay [5] deals with Methanococcus maripaludis chaperonin (MmCpn) (UniProt Q6LX38). As to the kind of experiment: High-Throughput Screening for Modulators of Cytosolic Chaperonin Activity: MmCpn Primary Screen (AID 488978).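 Also: 50 nM MmCpn enzyme hydrolysing 30 µM ATP at 37 °C; 0% is about no effect.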 A digest of the protocol:
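Measures ATPase turnover of the M. maripaludis chaperonin (50 nM final) against 30 uM ATP over 10 min at 37C, with compound added 5 min beforehand at room temperature. ADP is quantified by HTRF immunodetection.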

For assay [6], the target named is D(1A) dopamine receptor (Homo sapiens) (UniProt P21728). As to the kind of experiment: HTS Assay for Allosteric Agonists of the Human D1 Dopamine Receptor: Primary Screen for Agonists (AID 488981). Also: 0% is about no effect. The essentials: (§1)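 Tetracycline-induced HEK293 Trex D1 cells with forced coupling to calcium, loaded with no-wash calcium dye; kinetic fluorescence read 180 s after compound addition for agonism, then a further 180 s after an EC20 dopamine challenge for potentiation.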
D(1A) dopamine receptor (Homo sapiens), sequence (P21728 whole entry, looked up): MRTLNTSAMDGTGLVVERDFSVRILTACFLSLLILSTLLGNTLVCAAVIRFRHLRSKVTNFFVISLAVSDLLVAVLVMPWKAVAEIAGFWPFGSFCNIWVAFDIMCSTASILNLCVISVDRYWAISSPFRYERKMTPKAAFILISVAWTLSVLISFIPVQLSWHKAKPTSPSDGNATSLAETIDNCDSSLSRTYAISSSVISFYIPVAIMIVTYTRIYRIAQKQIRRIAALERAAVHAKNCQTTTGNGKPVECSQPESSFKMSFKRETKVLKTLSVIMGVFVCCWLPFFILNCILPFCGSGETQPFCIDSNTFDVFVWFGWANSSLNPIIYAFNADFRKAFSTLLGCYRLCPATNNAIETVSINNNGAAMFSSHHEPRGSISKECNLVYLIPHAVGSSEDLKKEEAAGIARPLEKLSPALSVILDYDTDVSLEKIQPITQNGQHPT

Assay [7] shares this target. As to the kind of experiment: HTS Assay for Allosteric Agonists of the Human D1 Dopamine Receptor: Primary Screen for Potentiators (AID 488982). Also: 0% is about no effect. A digest of the protocol: as §1
The target is the same in assay [8]. The assay can be described thus: HTS Assay for Allosteric Agonists of the Human D1 Dopamine Receptor: Primary Screen for Antagonists (AID 488983).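 Also: calcium flux response to an EC80 dopamine challenge measured with no-wash dye; % is scaled to controls: 0 for no effect and ±100 for the full control effect; nearly all actives have a fitted effect of over 65% in size.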 The essentials: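 Tetracycline-induced HEK293 T-REx D1 line, force-coupled to calcium flux, read with no-wash calcium dye. Compound added after 10 s baseline, read 180 s for agonism, then EC80 dopamine added and read a further 180 s.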

Assay [9] has as its target ATPase family AAA domain-containing protein 5 (Homo sapiens) (UniProt Q96QE3). The assay can be described thus: Validation screen for small molecules that inhibit ELG1-dependent DNA repair in human embryonic kidney (HEK293T) cells expressing luciferase-tagged ELG1 (AID 493107). Also: nearly all actives have a fitted effect of over 70% in size. Also: potency is read from the fitted curve at half-maximal effect. A digest of the protocol:
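HEK293T cells expressing luciferase-tagged ELG1, 2,000 per well, treated with 5-fluorouridine plus compound for 16 h at 37 C. ONE-Glo luminescence after 30 min at room temperature reports ELG1 reporter level.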

Assay [10] can be described thus: Nrf2 qHTS screen for inhibitors: Validation (AID 493153; active = well fitted inhibition curve with a large enough effect in the main read-out, with a control signal flat, not every such curve was filed as active). Conditions: Potency: luciferase luminescence; viability change: measured here: cytotoxicity max response. The essentials:
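A549 cells carrying ARE-firefly luciferase reporter, 5000 cells/well in 5% FBS OPTI-MEM, treated with compound over a concentration series for 18-24 h at 37 C. Luciferase luminescence gave Nrf2 activity; CellTiter-Fluor fluorescence gave viability.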

Assay [11] is described as follows: qHTS for Inhibitors of Cell Surface uPA Generation: Validation Assay (AID 493164). Also: 0% is about no effect. A digest of the protocol: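 RAW 264.7 cells (4000/well) were plated overnight, then exposed for 18 h at 37 C, 5% CO2 to compounds in a 7-point 1:5 titration (2.45 nM–38.3 uM final). Intracellular ATP was read by ATP-Lite luminescence.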
Assay [12] deals with Phosphoglycerate kinase, glycosomal (Trypanosoma brucei brucei) (UniProt P07378). As to the kind of experiment: qHTS Validation Assay to Find Inhibitors of Phosphoglycerate Kinase (AID 504547). Also: potency is read from the fitted curve at half-maximal effect. A digest of the protocol:
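PGK activity was coupled to GAPDH (100nM final), which generates the unstable substrate 1,3-bisphosphoglycerate in-well. Reactions ran 60 minutes at room temperature in 100mM TEA pH 7.6, 5mM MgCl2, 0.01% Tween-20, then Kinase-Glo Plus luminescence was read.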

In assay [13] the target is Transient receptor potential cation channel subfamily V member 1 (Homo sapiens) (UniProt Q8NER1). As to the kind of experiment: HTS Assay for Compounds that Act as Enhancers of the Vanilloid Receptor 1 (AID 488979). Also: 0% is about no effect. A digest of the protocol: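 TRPV1 cells loaded with Fluo-8 calcium dye; compound added and Ca2+ signal (ex 480/em 520 nm) followed 3 min, then capsaicin at EC20 added and read 2 more min to detect enhancement.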

For assay [14], the target named is Thyrotropin receptor (Homo sapiens) (UniProt P16473). The assay can be described thus: qHTS Assay for Antagonists of the Thyroid Stimulating Hormone Receptor (AID 488980). Also: series mostly up to about 58 µM; 0% is about no effect. A digest of the protocol: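 Cells expressing human TSHR (HEK293) are dispensed in HBSS/HEPES containing 70 uM RO 20-1724, compound is added, then TSH at EC80 (4 nM final). Antibody in lysis buffer follows, 30 minutes at room temperature before HTRF detection.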

The target of assay [15] is Thyrotropin-releasing hormone receptor (Homo sapiens) (UniProt P34981). The assay can be described thus: qHTS for Small Molecule Agonists and Allosteric Enhancers of Human TRH Receptor: Validation Screen for Agonists (AID 493127;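 active = calcium activation more than 3 SD above the typical response in the agonist read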; also: 0% is about no effect). Conditions: TRH receptor agonist cell assay; at 2 µM; stronger effect = higher value. The essentials: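 TRHR cells loaded with fluo-8 calcium dye; FDSS kinetic fluorescence (Ex 480/Em 530) read at 1 s/cycle after 23 nL compound addition. Agonist-mode calcium response recorded before the 10 nM TRH (EC20) addition.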

Assay [16] concerns the target Galactokinase (Homo sapiens) (UniProt P51570). As to the kind of experiment: qHTS Validation Assay for Inhibitors of Human Galactokinase (GALK) (AID 493189). Also: 0% is about no effect. The essentials:
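Compounds were pin-transferred into ATP buffer, then GALK-galactose mix was added (final 5 nM enzyme, 100 uM galactose, 35 uM ATP). After 1 h at room temperature, remaining ATP was measured luminescently.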

Assay [17] is described as follows: Validation screen for small molecules that induce DNA re-replication in SW480 colon adenocarcinoma cells (AID 504364). Also: 0% is about no effect. A digest of the protocol: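 SW480 cells (250/well) exposed 48 h at 37 C, 5% CO2, then Hoechst-stained 40 min. Nuclear DNA content imaged by fluorescence scanning (405 nm excitation, 500-530 nm emission); re-replication scored as increased nuclei with elevated intensity.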

The target in assay [18] is Peptidyl-prolyl cis-trans isomerase NIMA-interacting 1 (Homo sapiens) (UniProt Q13526). As to the kind of experiment: qHTS Validation Assay to Find Inhibitors of Pin1 (AID 504536; active = well fitted inhibition curve with a large enough effect in the polarisation, with a control signal flat, not every such curve was filed as active; the % refers to the polarisation;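 also: 0% = full Pin1 enzyme wells and -100% = no-enzyme wells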). A digest of the protocol: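 Fluorescence polarization competition: compounds (titration) displace HiFluor-488-labeled Pin1-1b peptide from Pin1 (0.3 uM final) in pH 7.5 HEPES buffer with DTT, 10 min at room temperature; %Activity normalized to no-enzyme wells, curves fitted.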
Peptidyl-prolyl cis-trans isomerase NIMA-interacting 1 (Homo sapiens), sequence (Q13526 whole entry, looked up): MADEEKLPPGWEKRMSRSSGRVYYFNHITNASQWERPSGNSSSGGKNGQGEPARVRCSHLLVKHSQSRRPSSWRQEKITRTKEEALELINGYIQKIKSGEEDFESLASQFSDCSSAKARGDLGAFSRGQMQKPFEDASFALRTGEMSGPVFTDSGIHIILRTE

For assay [19], the target named is ATP-dependent 6-phosphofructokinase (Trypanosoma brucei brucei) (UniProt O15648). The assay can be described thus: qHTS Assay to Find Inhibitors of T. brucei phosphofructokinase: hit validation (AID 492961). Also: series mostly up to about 51 µM; % is scaled to controls: 0 for no effect and ±100 for the full control effect. The essentials:
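Luminescence from ADP-Glo reports ADP generated as T. brucei PFK (1.25 nM) phosphorylates 0.5 mM fructose-6-phosphate using 0.1 mM ATP. Reactions ran 45 min at room temperature, pH 8.0.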

Each structure is given as a SMILES string. Results filed as inconclusive are left out. Activity calls are given as the source filed them. Unless noted, calls follow the shape of the dose curve; as a rule, active = well fitted curve in the direction sought with a large enough effect; inconclusive = small, poorly fitted or top-dose-only effect, or another doubt; inactive = no such curve, though single readings can be large; an effect the other way counts as inactive or inconclusive.

Methanococcus maripaludis chaperonin (MmCpn), sequence (Q6LX38 1-543): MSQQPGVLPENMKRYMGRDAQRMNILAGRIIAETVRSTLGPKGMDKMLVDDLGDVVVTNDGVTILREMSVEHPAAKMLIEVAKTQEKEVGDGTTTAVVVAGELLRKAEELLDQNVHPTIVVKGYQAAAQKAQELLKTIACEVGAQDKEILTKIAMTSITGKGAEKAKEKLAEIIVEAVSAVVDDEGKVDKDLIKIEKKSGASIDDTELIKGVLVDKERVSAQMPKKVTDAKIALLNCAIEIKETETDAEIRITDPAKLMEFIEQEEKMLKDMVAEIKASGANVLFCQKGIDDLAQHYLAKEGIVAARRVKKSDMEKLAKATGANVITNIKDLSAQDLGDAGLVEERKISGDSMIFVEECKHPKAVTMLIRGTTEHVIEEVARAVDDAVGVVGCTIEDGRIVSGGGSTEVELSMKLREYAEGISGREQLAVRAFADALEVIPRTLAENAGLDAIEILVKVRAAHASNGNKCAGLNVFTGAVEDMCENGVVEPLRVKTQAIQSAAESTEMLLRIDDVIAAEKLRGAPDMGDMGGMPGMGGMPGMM
Phosphoglycerate kinase, glycosomal (Trypanosoma brucei brucei), sequence (P07378 whole entry, looked up): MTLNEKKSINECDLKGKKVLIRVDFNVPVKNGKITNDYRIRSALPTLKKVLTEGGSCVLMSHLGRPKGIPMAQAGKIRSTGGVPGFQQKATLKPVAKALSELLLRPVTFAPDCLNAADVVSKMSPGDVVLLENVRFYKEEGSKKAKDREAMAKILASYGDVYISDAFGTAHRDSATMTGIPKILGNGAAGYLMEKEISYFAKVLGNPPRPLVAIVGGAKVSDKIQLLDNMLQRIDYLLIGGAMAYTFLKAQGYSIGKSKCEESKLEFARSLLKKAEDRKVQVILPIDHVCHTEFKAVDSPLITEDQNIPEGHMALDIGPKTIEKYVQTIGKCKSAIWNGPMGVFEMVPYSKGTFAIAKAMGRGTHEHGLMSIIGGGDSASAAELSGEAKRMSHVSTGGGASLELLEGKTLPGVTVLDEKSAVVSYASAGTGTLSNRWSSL
Chromobox protein homolog 1 (Homo sapiens), sequence (P83916 whole entry, looked up): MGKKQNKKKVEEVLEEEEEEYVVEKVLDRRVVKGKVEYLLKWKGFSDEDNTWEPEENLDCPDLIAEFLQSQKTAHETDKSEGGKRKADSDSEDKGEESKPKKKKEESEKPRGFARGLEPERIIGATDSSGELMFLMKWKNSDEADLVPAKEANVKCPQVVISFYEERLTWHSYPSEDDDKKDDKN
Thioredoxin reductase 1, cytoplasmic (Rattus norvegicus), sequence (O89049 whole entry, looked up): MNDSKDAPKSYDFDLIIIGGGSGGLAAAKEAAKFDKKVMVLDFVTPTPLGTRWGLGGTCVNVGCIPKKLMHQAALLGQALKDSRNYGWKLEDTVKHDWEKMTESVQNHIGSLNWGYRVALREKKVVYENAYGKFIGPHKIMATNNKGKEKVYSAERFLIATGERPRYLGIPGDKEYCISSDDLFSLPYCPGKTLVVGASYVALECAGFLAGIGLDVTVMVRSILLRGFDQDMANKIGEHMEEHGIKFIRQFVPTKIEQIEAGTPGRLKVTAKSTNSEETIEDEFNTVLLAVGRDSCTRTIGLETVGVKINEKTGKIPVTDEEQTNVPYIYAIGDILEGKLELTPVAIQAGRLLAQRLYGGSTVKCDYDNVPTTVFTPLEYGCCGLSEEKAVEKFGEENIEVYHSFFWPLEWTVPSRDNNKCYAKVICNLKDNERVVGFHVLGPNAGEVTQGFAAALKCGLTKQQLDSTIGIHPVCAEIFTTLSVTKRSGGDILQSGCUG
ATPase family AAA domain-containing protein 5 (Homo sapiens), sequence (Q96QE3 whole entry, looked up, the tested form may be a part): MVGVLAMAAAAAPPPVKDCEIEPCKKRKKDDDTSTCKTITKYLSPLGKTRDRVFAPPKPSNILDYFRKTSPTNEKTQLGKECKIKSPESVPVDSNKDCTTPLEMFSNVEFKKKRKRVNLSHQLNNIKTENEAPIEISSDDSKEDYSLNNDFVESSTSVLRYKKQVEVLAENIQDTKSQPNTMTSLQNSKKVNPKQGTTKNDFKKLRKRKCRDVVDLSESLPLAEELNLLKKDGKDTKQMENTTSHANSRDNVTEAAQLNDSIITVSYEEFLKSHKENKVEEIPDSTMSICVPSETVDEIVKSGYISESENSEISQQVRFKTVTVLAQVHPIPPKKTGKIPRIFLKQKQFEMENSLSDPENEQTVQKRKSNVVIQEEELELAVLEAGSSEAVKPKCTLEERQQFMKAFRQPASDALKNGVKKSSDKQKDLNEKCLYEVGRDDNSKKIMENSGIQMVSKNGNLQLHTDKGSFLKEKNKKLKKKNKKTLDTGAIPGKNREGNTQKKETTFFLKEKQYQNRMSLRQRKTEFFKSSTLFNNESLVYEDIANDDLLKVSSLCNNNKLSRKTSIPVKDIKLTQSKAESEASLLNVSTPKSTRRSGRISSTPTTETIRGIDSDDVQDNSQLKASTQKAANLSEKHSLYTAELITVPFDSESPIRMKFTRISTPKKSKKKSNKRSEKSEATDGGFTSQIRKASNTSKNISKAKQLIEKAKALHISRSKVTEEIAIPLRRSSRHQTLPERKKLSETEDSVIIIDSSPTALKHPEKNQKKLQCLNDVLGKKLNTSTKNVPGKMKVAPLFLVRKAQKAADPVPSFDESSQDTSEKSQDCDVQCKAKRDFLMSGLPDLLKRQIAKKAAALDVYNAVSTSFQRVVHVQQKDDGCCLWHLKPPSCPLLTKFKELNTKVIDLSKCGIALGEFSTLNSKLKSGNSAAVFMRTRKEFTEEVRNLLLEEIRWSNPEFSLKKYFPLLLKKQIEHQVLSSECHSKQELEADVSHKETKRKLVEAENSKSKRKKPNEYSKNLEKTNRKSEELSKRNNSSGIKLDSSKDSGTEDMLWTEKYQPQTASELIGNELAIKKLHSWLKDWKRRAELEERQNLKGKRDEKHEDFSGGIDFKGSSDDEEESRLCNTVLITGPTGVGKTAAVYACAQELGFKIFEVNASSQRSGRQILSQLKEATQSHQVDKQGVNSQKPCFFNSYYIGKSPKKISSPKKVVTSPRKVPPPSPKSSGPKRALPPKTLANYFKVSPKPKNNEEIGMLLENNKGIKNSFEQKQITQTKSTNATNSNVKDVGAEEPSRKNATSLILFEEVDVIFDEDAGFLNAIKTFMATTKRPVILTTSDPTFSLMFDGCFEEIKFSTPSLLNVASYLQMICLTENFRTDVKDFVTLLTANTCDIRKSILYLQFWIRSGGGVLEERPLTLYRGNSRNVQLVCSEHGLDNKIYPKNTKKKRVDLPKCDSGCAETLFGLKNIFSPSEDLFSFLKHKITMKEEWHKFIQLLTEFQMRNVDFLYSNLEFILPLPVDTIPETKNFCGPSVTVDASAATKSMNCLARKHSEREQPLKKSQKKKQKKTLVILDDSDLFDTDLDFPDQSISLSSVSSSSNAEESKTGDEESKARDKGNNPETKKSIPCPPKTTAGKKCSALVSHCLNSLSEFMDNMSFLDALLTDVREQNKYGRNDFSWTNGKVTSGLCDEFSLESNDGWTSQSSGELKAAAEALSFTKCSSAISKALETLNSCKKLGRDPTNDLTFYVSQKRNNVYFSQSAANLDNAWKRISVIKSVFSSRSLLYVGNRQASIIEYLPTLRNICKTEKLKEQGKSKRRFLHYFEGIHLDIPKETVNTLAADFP

In the case of `N[C@@H](Cc1ccc(O)c(O)c1)C(=O)O`, the Potency in assay [1] was 29.9 µM (active); in [2], 3.77 µM (active); in assay [3], 7.52 µM (active); in assay [4] it was 31.6 µM (active); in assay [12] it was 9.53 µM (active). For the same molecule, the call in assay [5], in assay [6], in assay [7], in assay [8] and in assay [11] was inactive. Further, the Potency entry in [9] and in assay [10] was “inactive” each time. Moreover, in [10], the viability change was -3.54%.

Regarding `NC(=O)c1cccc(N)c1`, the Potency entry in [1], in assay [2], in assay [3], in assay [4], in assay [9] and in assay [10] was “inactive” each time. The Potency result in assay [12] was “inactive”. Also, the result in assay [5], in assay [13], in assay [14], in assay [6], in assay [7] and in [8] was inactive. For the same molecule, the call in [11], in assay [16], in [17] and in assay [18] was inactive. For the same molecule, the activation in assay [15] is 1.12% (inactive). The viability change in [10] was found to be 9.41%.

Regarding `COc1cc2nc(N3CCCN(C)CC3)nc(NC3CCN(Cc4ccccc4)CC3)c2cc1OC`, the Potency result in assay [1], in [3] and in assay [12] was “inactive” throughout. Further, the molecule was classed as inactive in assay [5], in [6], in [7], in assay [8], in [11] and in assay [18]. The Potency in assay [9] is 25.9 µM (active).

With `CC(C)NCC(O)c1ccc(NS(C)(=O)=O)cc1` (stereo not given), the Potency entry in [1], in assay [2], in [3], in assay [4], in [19] and in assay [9] was “inactive” each time. Also, the Potency result in assay [10] and in assay [12] was “inactive” throughout. Besides, the molecule was classed as inactive in [5], in [13], in [14], in [6], in [7] and in [8]. In addition, the molecule was classed as inactive in assay [11], in assay [16], in assay [17] and in assay [18]. Further, the activation in [15] is 0.875% (inactive). Also, the viability change in [10] was -6.97%.

As for `NC(=O)c1ccc2[nH]ccc2c1`, the Potency result in assay [1], in assay [2], in assay [3], in assay [4], in assay [10] and in assay [12] was “inactive” in each case. Besides, the result in assay [5], in assay [6], in assay [7], in assay [8], in assay [11] and in [18] was inactive. Also, the viability change in [10] was -7.5%.
